# From the supplement of paper PMC7156485
# A number with no mark means an inactive call.
# System: TDF
# Test: H1.0 immunofluorescence intensity relative to DMSO (% of DMSO); higher = stronger H1.0 induction, active = 120 or more
# Conditions: concentration: 10 µM; 24 h
# In short: (§1)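 In 384-well plates holding 800 HCC1569 or TDF cells per well in RPMI with 10% FBS, compounds were tested at 10 µM for 24 h at 37 °C in triplicate. Fixation used 3.7% formaldehyde. Staining used a rabbit anti-H1.0 antibody with an AlexaFluor 647 secondary, plus DAPI. Each value, H1.0 nuclear intensity or cell number, is a median of replicates shown as percent of the plate control, and HCC1569 values were smoothed for positional effects.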
# 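Also: TDF is a line of transformed human dermal fibroblasts of mesenchymal origin.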
row,Compound,H1.0 immunofluorescence intensity
1,"CCN(CC)C(=O)c1ccc(Nc2nc(OCC3CCCCC3)c3[nH]cnc3n2)cc1 [Cdk2 Inhibitor IV,                 NU6140]",98.1
2,COC(=O)C1=C(C)NC(C)=C(C(=O)OC)C1c1ccccc1[N+](=O)[O-] [Nifedipine],94.7
3,Cc1cc(=O)oc2cc(O)ccc12 [4-Methylumbelliferone],102
4,C=CC1CN2CCC1CC2C(O)c1ccnc2ccc(OC)cc12.C=CC1CN2CCC1CC2C(O)c1ccnc2ccc(OC)cc12.O=S(=O)(O)O (stereo not drawn) [Quinidine sulfate],95.4
5,O=C(O)CCc1nc(-c2ccccc2)c(-c2ccccc2)o1 [Oxaprozin],96.9
6,O=C(O)CP(=O)(O)O [Phosphonoacetic acid],95.9
7,"COc1cc(C(=O)c2ccc3ncccc3c2)cc(OC)c1OC [quinolin-6-yl(3,4,5-trimethoxyphenyl)methanone]",209 (active)
8,Oc1cccc(-c2nc(N3CCOCC3)c3oc4ncccc4c3n2)c1,88
9,CC(=O)c1ccc(NC2=C(Cl)C(=O)c3ccccc3C2=O)cc1 [2-(4-acetylanilino)-3-chloronaphthoquinone],150 (active)
10,Cn1c(=O)c2c(ncn2CC2OCCO2)n(C)c1=O [Doxofylline],105
11,CCCCCCCCCCCCCCCCCCOCC(COP(=O)([O-])OCC[N+](C)(C)C)OC(C)=O (stereo not drawn),92.5
12,O=C1C(=Cc2ccc(O)c(O)c2)Oc2c1ccc(OC1OC(CO)C(O)C(O)C1O)c2O (stereo not drawn) [Maritimein],102
13,CCCCCC(O)C=CC1=C(CC=CCCCC(=O)O)C(=O)CC1 (stereo not drawn) [Prostaglandin B2],92

# System: HCC1569
# Test: H1.0 immunofluorescence intensity relative to DMSO (% of DMSO); higher = stronger H1.0 induction, active = 140 or more
# Conditions: concentration: 10 µM; 24 h
# In short: as §1
row,Compound,H1.0 immunofluorescence intensity
1,c1ccc(-c2[nH]ncc2-c2ccnc3ccccc23)nc1,102
2,COc1cc2c3cc1Oc1c(OC)c(OC)cc4c1C(Cc1ccc(O)c(c1)Oc1ccc(cc1)CC3N(C)CC2)N(C)CC4.Cl.Cl (stereo not drawn),109
3,COc1cc2nc(N3CCN(C(=O)C4CCCO4)CC3)nc(N)c2cc1OC (stereo not drawn) [Terazosin],98.2
4,CC(COc1ccccc1)N(CCCl)Cc1ccccc1.Cl (stereo not drawn) [Phenoxybenzamine.HCl],102
5,CC1(C)CC(=O)C2=C(C1)NC(=S)NC2c1cccc(O)c1 (stereo not drawn),118
6,COc1ccc2c(c1)CC[C@@H]1[C@@H]2CC[C@]2(C)[C@@H](NCCCCCCN3C(=O)C=CC3=O)CC[C@@H]12.O,107
7,CC(C=CC1=C(C)CCCC1(C)C)=CC=CC(C)=CC(=O)O [Retinoic Acid],121
8,O=S(=O)(c1cccc2cnccc12)N1CCCNCC1,98.2
9,"CCCCS(=N)(=O)CCC(N)C(=O)O (racemic) [DL-Buthionine-[S,R]-sulfoximine]",99.9
10,CCN(CC)CCCC(C)Nc1c2ccc(Cl)cc2nc2ccc(OC)cc12 (stereo not drawn) [Quinacrine],180 (active)
11,O=C1NC(=O)C(=Cc2ccc(-c3ccc(F)cc3O)o2)S1,97.7
12,COc1ccccc1N1CCN(CCCNc2cc(=O)n(C)c(=O)n2C)CC1.Cl [Urapidil hydrochloride],103
13,NC(=O)c1ccc2[nH]ccc2c1,94.2
14,CCCCCC(O)C=CC1C(O)CC(=O)C1CC=CCCCC(=O)O (stereo not drawn) [Prostaglandin E2],100
15,C[C@H](N[C@@H](CCc1ccccc1)C(=O)O)C(=O)N1CCC[C@H]1C(=O)O.O.O,109
16,CCCCCC=CCC=CC=CC=CC(SCC(N)C(=O)NCC(=O)O)C(O)CCCC(=O)O (stereo not drawn) [Leukotriene D4],97.3
17,Oc1ccc(Cn2cc[nH]c2=S)cc1 [1-(4-Hydroxybenzyl)imidazole-2-thiol],96.1
18,CS(=O)(=O)O.O=C1Nc2ccc(-c3cccnc3)cc2C1=Cc1ccc[nH]1 [JAK3 Inhibitor VI],130
19,CCCCCCCCCCCCCCSCC(=O)O [Tetradecylthioacetic acid],102
20,"OCCOc1ccc(/C(=C(/CCCl)c2ccccc2)c2ccccc2)cc1 [2-{4-[(1Z)-4-chloro-1,2-diphenyl-1-butenyl]phenoxy}ethanol]",96.6

row,Compound,H1.0 immunofluorescence intensity
1,CCCc1cc(=O)oc2c(C(=O)N3CCCc4ccccc43)c(OC)cc(OC)c12,159 (active)
2,COC(C(=O)C(O)C(C)O)C1Cc2cc3cc(OC4CC(OC5CC(O)C(O)C(C)O5)C(O)C(C)O4)c(C)c(O)c3c(O)c2C(=O)C1OC1CC(OC2CC(OC3CC(C)(O)C(O)C(C)O3)C(O)C(C)O2)C(O)C(C)O1 (stereo not drawn) [Mithramycin A],112
3,C=C(C)C1CC=C(C(=O)O)CC1 (stereo not drawn) [Perillic acid],92.9
4,COc1cc2ncc(-c3ccccc3)nc2cc1OC [Tyrphostin AG 1296],111
5,O=C1NC(=O)C(=Cc2ccc3c(c2)OC(F)(F)O3)S1 [PI 3-KbInhibitor II],112
6,CCCCCC=CCC=CCC(O)C=CC=CCCCC(=O)O (stereo not drawn),101
7,Cl.O.O.c1ccc2c(c1)CN1CCCC1=N2 [Desoxypeganine],86.8
8,"CCN(CC)C(=O)c1ccc(Nc2nc(OCC3CCCCC3)c3[nH]cnc3n2)cc1 [Cdk2 Inhibitor IV,                 NU6140]",158 (active)
9,COC(=O)C1=C(C)NC(C)=C(C(=O)OC)C1c1ccccc1[N+](=O)[O-] [Nifedipine],104
10,Cc1cc(=O)oc2cc(O)ccc12 [4-Methylumbelliferone],94.5
11,C=CC1CN2CCC1CC2C(O)c1ccnc2ccc(OC)cc12.C=CC1CN2CCC1CC2C(O)c1ccnc2ccc(OC)cc12.O=S(=O)(O)O (stereo not drawn) [Quinidine sulfate],112
12,O=C(O)CCc1nc(-c2ccccc2)c(-c2ccccc2)o1 [Oxaprozin],97.7
13,O=C(O)CP(=O)(O)O [Phosphonoacetic acid],96.9
14,"COc1cc(C(=O)c2ccc3ncccc3c2)cc(OC)c1OC [quinolin-6-yl(3,4,5-trimethoxyphenyl)methanone]",167 (active)
15,Oc1cccc(-c2nc(N3CCOCC3)c3oc4ncccc4c3n2)c1,205 (active)
16,CC(=O)c1ccc(NC2=C(Cl)C(=O)c3ccccc3C2=O)cc1 [2-(4-acetylanilino)-3-chloronaphthoquinone],178 (active)
17,Cn1c(=O)c2c(ncn2CC2OCCO2)n(C)c1=O [Doxofylline],104
18,CCCCCCCCCCCCCCCCCCOCC(COP(=O)([O-])OCC[N+](C)(C)C)OC(C)=O (stereo not drawn),103
19,O=C1C(=Cc2ccc(O)c(O)c2)Oc2c1ccc(OC1OC(CO)C(O)C(O)C1O)c2O (stereo not drawn) [Maritimein],99.6
20,CCCCCC(O)C=CC1=C(CC=CCCCC(=O)O)C(=O)CC1 (stereo not drawn) [Prostaglandin B2],97.4
